Measured values reported in PubChem BioAssay AID624125 (The Scripps Research Institute Molecular Screening Center, 2012).
Values joined by “and” are separate entries in the source; they are usually repeats but may differ in a detail not shown here. Identical values can stand only once. Hit rate of the full screen: of about 360,000 compounds, about 2,600 (0.72%) were called active.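 The calls were made as follows: active = inhibition above its plate's cutoff, the mean inhibition of sample wells plus 3 SD (cut at about 27% in these data); inactive = the rest.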 The entries come from a sample that favours actives as a whole. More than one record can exist for a structure, and the calls need not agree.

Target: Muscarinic acetylcholine receptor M4 (Homo sapiens) (UniProt P08173)
Assay: CHRM4 blockers of acetylcholine calcium response – CHO cells, Fluo-8 calcium fluorescence, primary screen (AID 624125);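 also: 0% = acetylcholine EC80 with DMSO and 100% = DMSO without agonist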
Settings: CHO-hM4 cells, ACh EC80, Fluo-8 calcium fluorescence; at 3 µM; stronger effect = higher value

Chain of Muscarinic acetylcholine receptor M4 (Homo sapiens) (P08173 whole entry, looked up): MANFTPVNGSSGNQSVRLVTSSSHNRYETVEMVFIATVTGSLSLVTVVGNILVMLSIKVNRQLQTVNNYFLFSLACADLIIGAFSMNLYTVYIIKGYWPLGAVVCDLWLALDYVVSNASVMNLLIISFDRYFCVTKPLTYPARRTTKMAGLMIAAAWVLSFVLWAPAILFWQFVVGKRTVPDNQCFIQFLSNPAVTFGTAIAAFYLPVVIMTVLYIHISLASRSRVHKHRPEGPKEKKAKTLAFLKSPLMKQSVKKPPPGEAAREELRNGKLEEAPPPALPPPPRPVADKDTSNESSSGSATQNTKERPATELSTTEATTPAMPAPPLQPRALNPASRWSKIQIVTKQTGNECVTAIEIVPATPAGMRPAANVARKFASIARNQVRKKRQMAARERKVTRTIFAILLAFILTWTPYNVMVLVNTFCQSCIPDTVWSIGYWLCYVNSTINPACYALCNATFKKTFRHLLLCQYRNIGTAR

Compound | inhibition
CN(C(=O)CSc1nnc(-c2ccc3c(c2)OCO3)o1)C1CCS(=O)(=O)C1 (centres undefined) | 0.5% (inactive)
Cc1ccc(NC(=O)COC(=O)C2C3CC4OC(=O)C2C4C3)cc1Cl (centres undefined) | 15.9% (inactive)
COCCn1c(C)cc(C(=O)CN2c3cccc4cccc(c34)S2(=O)=O)c1C | -7.15% (inactive)
CCCCNC(=O)N1CCN(S(C)(=O)=O)CC1 | 10.9% (inactive)
Cc1cccc(NC(=O)c2nc[nH]c2C(=O)NCC(=O)OCc2ccccc2)c1 | 29.3% (active)
CC(C)(C)NC(=O)/C(=C/c1cccnc1)NC(=O)c1ccco1 | -1.31% (inactive)
CN(C)CC/C=C1\c2ccccc2CSc2ccccc21 | 83% (active)
CCOC(=O)CCCCCC(=O)Nc1ccc2c(c1)CC(=O)N([C@@H](C)CO)C[C@H](C)[C@@H](CN(C)Cc1ccccc1)O2 | -3.74% (inactive)
CCN(CC)c1ccc(/C=N/NC(=O)c2cnccn2)c(O)c1 | 33.1% (active)
O=C1CCCc2nn(-c3ccccc3)nc21 | 2.29% (inactive)
CC(O)C(NS(=O)(=O)c1ccc(Cl)cc1)C(=O)OCc1cc([N+](=O)[O-])cc2c1OCOC2 (centres undefined) | 5.24% (inactive)
CC(=O)OC(COc1ccc(F)cc1)Cn1cnc2ccccc21 (centres undefined) | 11.2% (inactive)
COc1nnc(-c2ccc(C)c(S(=O)(=O)N(C)C)c2)c2ccccc12 | 2.31% (inactive)
O=C(O)CC12CC3CC(C1)CC(n1ncc(NCc4ccc(F)cc4)c(Cl)c1=O)(C3)C2 | 4.05% (inactive)
COc1cc(-c2noc(C3CCCN(S(=O)(=O)c4cccc(Cl)c4)C3)n2)cc(OC)c1OC (centres undefined) | 30.5% (active)
O=C(CC(NC(=O)c1ccccc1)c1ccccc1)Nc1ccc(F)c(F)c1 (centres undefined) | -4.69% (inactive)
COc1ccc(CN2CCCC(C(=O)c3ccc(Cl)cc3)C2)cc1Cn1cncn1 (centres undefined) | 38.6% (active)
CO/N=C(\C(=O)N[C@@H]1C(=O)N2C(C(=O)O)=C(COC(C)=O)CS[C@H]12)c1csc(N)n1 (stereo in doubt) | -6.4% (inactive) and 79.2% (active) and 82.7% (active)
O=C(N/N=C/c1sc(N2CCCCC2)nc1-c1cccs1)c1cccnc1 | -11.5% (inactive)
COc1cccc(CNn2cn[nH]c2=S)c1OCc1ccccc1 | -1.76% (inactive)
CC(=O)N(CC1CCCO1)C1(C(=O)NC2CCCC2)CCCCC1 (centres undefined) | -5.29% (inactive)
CCCCN(CC(=O)Nc1cccc(S(=O)(=O)N2CCCC2)c1)Cc1nc2ccccc2c(=O)[nH]1 | 15.9% (inactive)
O=C(CN1CCN(Cc2ccccc2)CC1)Nc1ccc(F)c(F)c1 | 13% (inactive)

Compound | inhibition
CC(C)Nc1nnc(SC(C)C(=O)N(C)C2CCCCC2)s1 (centres undefined) | 3.18% (inactive)
CCCC(=O)N1CCC1(C)C(=O)Nc1ccc(-n2cncn2)cc1 (centres undefined) | -7.42% (inactive)
CN(CC(=O)Nc1ccc(F)cc1)CC(=O)Nc1ccc(Cl)c(S(=O)(=O)N2CCOCC2)c1 | -7.68% (inactive)
O=C1c2ccccc2C(=O)N1CCC(c1ccccc1)c1ccco1 (centres undefined) | 35.6% (active)
C=CC[C@@H](CC(=O)N[C@@H](CO)Cc1ccccc1)C(=O)NCCOC(=O)[C@@H](CC=C)CC(=O)OC(C)(C)C | -5.01% (inactive)
CC(C)CCNC(=O)c1[nH]c(C(F)(F)F)nc1-c1ccccc1 | 2.39% (inactive)
O=[N+]([O-])/C=C/c1ccc2c(ccn2Cc2ccccc2)c1 | 51% (active)
Cc1cc(CN(C)C(=O)c2cc(COc3ccc(C)c(C)c3)on2)n[nH]1 | -2.16% (inactive)
Cc1ccc(S(=O)(=O)N2CCOCC2)cc1C(=O)NC(=S)N(Cc1ccccc1)C(C)C | 0.9% (inactive)
CCOC(=O)N1CCN(C(=O)c2ccc3c(c2)N(Cc2ccc(C)cc2)CCS3)CC1 | -7.97% (inactive)
C=CCC(NC(=O)Cc1ccccc1)C(=O)NCCC (centres undefined) | 0.03% (inactive)
CC(C)CCN1C(=O)c2ccc(C(=O)Nc3cccc(S(N)(=O)=O)c3)cc2C1=O | 4.89% (inactive)
CC(=O)c1c(C)[nH]c(C(=O)COC(=O)c2cccc(S(=O)(=O)N(C)c3ccccc3)c2)c1C | 54.5% (active)
CC1(C)C[C@H]2C3=CCC4[C@@]5(C)CC[C@H](O)[C@](C)(CO)C5CC[C@@]4(C)[C@]3(C)C[C@@H](O)[C@@]2(CO)[C@@H](O)[C@@H]1O (some centres undefined) | -13.3% (inactive)
O=C1C(Cl)=C(Oc2ccccc2)C(=O)c2ccccc21 | 43.5% (active)
COC(=O)[C@@H](NC(=O)Nc1cc(Cl)ccc1C)C(C)C | 8.25% (inactive)
Cc1ccc(C)c(NC2=NCC(=O)N2c2ccc3c(c2)OCCO3)c1 | 5.91% (inactive)
COc1ccc(NS(=O)(=O)c2ccc(Oc3c(C#N)cccc3C#N)cc2)cc1 | 15% (inactive)
COc1ccc(C(C#N)N2N=C(C)CC2(C)C)cc1 (centres undefined) | -4.9% (inactive)
CC(C)(C)C(=O)COC(=O)c1cc(S(=O)(=O)N2CCCCC2)ccc1N1CCOCC1 | -6.6% (inactive)
C=CCSc1nc(N)cc(=O)[nH]1 | 4.39% (inactive)
CCC1C=C(c2ccccc2)C=CN=C1N(CC)CC (centres undefined) | 35% (active)
COc1ccc(C(CCN(Cc2ccc(OC)c(OC)c2)C(=O)CCl)c2ccccc2)cc1 (centres undefined) | -0.52% (inactive)

Compound | inhibition
Cc1ccc(S(=O)(=O)N2CCN(C(=O)COC(=O)CNC(=O)c3ccc(C(C)(C)C)cc3)CC2)c(C)c1 | 1.62% (inactive)
CCCCNc1c(-c2cccc(Sc3ccc(OC)cc3)c2)nc2ccccn12 | 48.5% (active)
CC(C)(C)Nc1c(-c2cccs2)nc2ccccn12 | 6.54% (inactive)
CCOc1cc(NC(=O)c2ccccc2C(=O)O)c(OCC)cc1NC(=O)c1ccccc1F | -12.1% (inactive)
O=C1C(=O)N(CCCO)C(c2ccccc2)/C1=C(\O)c1ccc(Br)cc1 (centres undefined) | 3.51% (inactive)
COc1ccc(NC(=O)CCn2ccnc2)c(OC)c1 | 4.14% (inactive)
CCc1ccccc1NC(=O)CN(C)C(=O)COc1ccc(C)nc1[N+](=O)[O-] | -2.74% (inactive)
CN1CCN(S(=O)(=O)c2cccc(C(=O)N3CCc4ccccc43)c2)CC1 | 3.72% (inactive)
CCC(=O)Nc1ccc2nc(C)n(Cc3ccccc3Cl)c(=O)c2c1 | 6.19% (inactive)
O=C(NC(Cc1ccc(O)cc1)C(=O)O)/C(=C/c1ccccc1)NC(=O)c1ccccc1 (centres undefined) | 0.71% (inactive)
ON=C1/C(=N\O)CC2(C/C1=N/O)OCCO2 | 10.7% (inactive)
C=CCn1c(SCC(=O)NCc2ccccc2)nnc1-c1cc(Br)ccc1O | 10.6% (inactive)
COc1cccc(OCC(=O)NNC(=O)c2cnccn2)c1 | 12.6% (inactive)
CC1(C)Cc2c(sc3nc4n(c(=N)c23)CCCCC4)CO1 | 3.83% (inactive)
c1ccc(C(=NNc2nc3ccccc3s2)c2ccccn2)cc1 | 56.1% (active)
O=C(Nc1ccccc1C(=O)N1CCOCC1)c1ccc(Cl)cc1 | -14.3% (inactive)
COc1ccc(C)cc1NC(=O)C(OC(=O)c1cccc(S(=O)(=O)N(C)c2ccccc2)c1)c1ccccc1 (centres undefined) | 5.12% (inactive)
Cc1ccc(NC(=O)CN2CCc3ccccc3C2)cc1C | 1.35% (inactive)
OCCC1CN(Cc2ccc3nsnc3c2)CCN1C1CCCCC1 (centres undefined) | 26.8% (active)
O=C(CSc1nc2ccccc2o1)N1c2ccccc2Sc2ccc(Cl)cc21 | -3.42% (inactive)
CCC(=O)Nc1cc(C(F)(F)F)ccc1N1CCCC1 | 3.82% (inactive)
COC(CNC(=O)c1ccc2c(c1)ncn2-c1cc(C)cc(C)c1)OC | -0.94% (inactive)
CN1/C(=C\C=C2\N=C(c3ccc(F)cc3)OC2=O)C(C)(C)c2ccccc21 | 50.7% (active)

Compound | inhibition
NS(=O)(=O)c1ccc(CCNC(=O)c2ccc([N+](=O)[O-])cc2[N+](=O)[O-])cc1 | 5.77% (inactive)
O=C(Nc1c2c(nn1-c1ccc(F)cc1)CS(=O)C2)C12CC3CC(CC(C3)C1)C2 (centres undefined) | -0.1% (inactive)
N=c1c2c3c(sc2nc2n1CCCCC2)CCCC3 | 46.3% (active)
COc1cccc2c1OCC(CN1CCN(C3CCCCC3)C(CCO)C1)=C2 (centres undefined) | 26.6% (active)
C=CCNC(=S)/N=c1/ccccn1Cc1ccccc1 | 11.8% (inactive)
COC(=O)c1cc(NC(=O)CN2CCN(C(C)=O)CC2)cc(C(=O)OC)c1 | 1.81% (inactive)
CSc1ccc(S(=O)(=O)N2CCC(C(=O)NCc3ccncc3)CC2)cc1 | -10.4% (inactive)
CC[C@@H]1Cc2cc(O)ccc2C2=C1c1ccc(O)cc1C[C@H]2CC | 72.5% (active)
Cc1ccc2c(c1)N(CC(=O)N(Cc1ccccn1)Cc1ccco1)C(=O)C(C(C)C)O2 (centres undefined) | -6.51% (inactive)
O=C(NCCCc1ccccc1)c1cc(COc2c(F)cccc2F)on1 | -4.04% (inactive)
CCOc1ccc(CN2CCN(Cc3ccc(C)o3)CC2CCO)cc1 (centres undefined) | 1.46% (inactive)
CCCCN(C)c1ccc([N+](=O)[O-])cc1 | 12.1% (inactive)
Cc1ccc(NC(=O)C(C)OC(=O)Cc2c[nH]c3ccccc23)cc1S(=O)(=O)N1CCOCC1 (centres undefined) | -17.2% (inactive)
Cc1cccc2cc3c(N)c(C(=O)N4CCCc5ccccc54)sc3nc12 | 26.9% (active)
COc1ccc(S(=O)(=O)N(C)C[C@H]2Oc3ccc(NS(=O)(=O)c4cccs4)cc3CC(=O)N([C@H](C)CO)C[C@H]2C)cc1 | 5.37% (inactive)
Cc1ccc2[nH]cc(CCCN3C(=O)c4ccccc4C3=O)c2c1 | -6.81% (inactive)
Nc1c(C(=O)Nc2ccc3c(c2)OCCO3)nnn1Cc1ccccc1 | 1.65% (inactive)
CCCCCCCCCCOC(=O)Cn1c(COc2cccc(OC)c2)[n+](C)c2ccccc21 | 36% (active)
COC(=O)[C@@]12CCCN1[C@H](c1ccc(-c3ccc(F)cc3)c(OC)c1)[C@H]1C(=O)N(C)C(=O)[C@H]12 | 0.47% (inactive)
CCCCSc1nc2c(c(=O)n1CC)SC(C)C2 (centres undefined) | -22.6% (inactive)
